Assay [1] can be described thus: qHTS Assay for Identification of Small Molecule Antagonists for NFkB Signaling Pathway. (AID 624479; calls by dose curve;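 further: pathway stimulated with TNF alpha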).
The nature of assay [2]: qHTS Assay for Identification of Small Molecule Agonists for Hypoxia Response Element Signaling Pathway (AID 914; active means well fitted activation curve with a large enough effect in the signal ratio, with a control signal flat, not every such curve was filed as active; the % refers to the signal ratio). The settings on record: ME-180 (cervical carcinoma) HRE-bla reporter, beta-lactamase ratio, CoCl2, 17 h; activation: stronger effect = higher value. In outline:
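Read-out: CCF4 FRET ratio of 460nm to 530nm emission (excitation 405nm) after 2.5 hours at room temperature, taken from HRE-bla ME-180 cells that had been exposed to compound and EC50 CoCl2 for 17 hours.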

Assay [3] has as its target Pyruvate kinase PKM (Homo sapiens) (UniProt P14618). Kind of assay: qHTS Assay for Inhibitors of Human Muscle Pyruvate Kinase (AID 958). The note with it: purified human PKM enzyme activity. Here is the method: (§1) NIH Molecular Libraries Screening Centers Network [MLSCN]
(§2) NIH Chemical Genomics Center [NCGC]
Wael M. Rabeh, Lyudmila Nedyalkova and Hee-Wan Park [Structural Genomics Consortium, 100 College St. Toronto, Ontario, Canada]
Human pyruvate kinase muscle 2 enzyme was supplied as a highly purified (>95% pure) preparation by the Structural Genomics Consortium in Toronto (Ontario, Canada) and was assayed for its ability to generate ATP from ADP using phosphoenolpyruvate (PEP) as a substrate. ATP generation was detected in a coupled reaction by luciferase-mediated luminescence, an ATP-dependent process. Pyruvate kinase substrates, PEP and ADP, were present in the assay at Km and approximately […]-fold below Km respectively. The enzyme was assayed at an intermediate level of activity to screen for inhibitors and activators.
NCGC Assay Protocol Summary:
Three uL of substrate mix (final concentration, 50 mM imidazole pH 7.2, 50 mM KCl, 7 mM MgCl2, 0.5 mM PEP, 0.1 mM ADP, 0.01% Tween 20, 0.05% BSA) was dispensed into 1536 well plates. 23 nL of compound were delivered by a pin tool and 1 uL of enzyme mix (final concentration, 0.1 nM pyruvate kinase, 50 mM imidazole pH 7.2, 0.05% BSA) was added. […] Two uL of detection and kinase stop mix (PKLight, Cambrex) was added, the plates centrifuged, and luminescence read by a ViewLux (Perkin Elmer) at 5 second exposure/plate. […]

The target of assay [4] is Pyruvate kinase (Leishmania mexicana) (UniProt Q27686). The assay can be described thus: qHTS Validation Assay for Activators of Leishmania Mexicana Pyruvate Kinase (AID 959).
Sequence of Pyruvate kinase (Leishmania mexicana) (Q27686 2-499 E452W): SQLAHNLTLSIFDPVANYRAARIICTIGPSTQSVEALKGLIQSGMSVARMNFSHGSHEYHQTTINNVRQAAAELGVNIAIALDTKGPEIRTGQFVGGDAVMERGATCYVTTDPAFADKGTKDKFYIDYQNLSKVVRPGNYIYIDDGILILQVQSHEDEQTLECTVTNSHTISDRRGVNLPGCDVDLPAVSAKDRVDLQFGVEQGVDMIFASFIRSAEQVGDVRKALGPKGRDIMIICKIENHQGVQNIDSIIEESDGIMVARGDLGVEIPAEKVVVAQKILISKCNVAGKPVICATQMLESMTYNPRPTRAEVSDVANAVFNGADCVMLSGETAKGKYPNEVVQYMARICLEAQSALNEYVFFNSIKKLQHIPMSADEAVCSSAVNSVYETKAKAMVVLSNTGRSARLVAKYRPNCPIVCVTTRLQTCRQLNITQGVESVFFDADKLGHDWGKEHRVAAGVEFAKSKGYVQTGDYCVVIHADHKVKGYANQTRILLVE
Excerpt: as §1, §2
PI names: Malcom Walkinshaw, Hugh Morgan and Linda Gilmore
University of Edinburgh, Edinburgh, UK
Species of Leishmania are responsible for a wide spectrum of diseases throughout the tropics and subtropics, ranging from self-healing ulcers to highly disfiguring lesions and serious, often lethal visceral diseases, such as kala-azar. In Leishmania spp. it has been shown that both sugar uptake and gluconeogenesis are necessary to synthesize sufficient hexose-phosphate required for the production of glycoconjugates and the intracellular polysaccharide mannan which are essential for both replication and virulence of the parasites. Therefore, most of the enzymes participating in glycolysis and gluconeogenesis are expected to be essential (Naderer et al., 2006). […]
Three uL of substrate mix (final concentrations, 50 mM imidazole pH 7.2, 50 mM KCl, 7 mM MgCl2, 0.5 mM PEP, 0.1 mM ADP, 0.01% Tween 20, 0.05% BSA) was dispensed into white solid medium binding Greiner 1536 well plates. […] Two uL of detection and kinase stop mix (PKLight, Lonza) was added, and luminescence read by a ViewLux (Perkin Elmer) at 2 second exposure/plate using 2x binning. […]

A further assay concerns CP203. Kind of assay: qHTS profiling for inhibitors of Plasmodium falciparum proliferation (AID 504749). Further: nearly all actives have a fitted effect of over 60% in size. The settings on record: P. falciparum in erythrocytes, SYBR Green DNA, 72 h; series mostly up to 28.7 µM. In outline: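 P. falciparum-infected erythrocytes (0.3% parasitemia, 2.5% hematocrit final) were exposed to compounds for 72 h at 37 C in 5% CO2, then lysed with SYBR Green buffer overnight at room temperature; parasite DNA fluorescence was normalized to artemisinin and DMSO controls.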

Values without a mark were called inactive. Inconclusive results are not listed. Entries that show only a call come without a potency. The source made the active and inactive calls. Unless noted, the call rests on the fitted dose curve; in most records, active means well fitted curve in the direction sought with a large enough effect; inconclusive means small, poorly fitted or top-dose-only effect, or another doubt; inactive means no such curve, though single readings can be large; an effect the other way counts as inactive or inconclusive.

Sequence of Pyruvate kinase PKM (Homo sapiens) (P14618 whole entry, looked up): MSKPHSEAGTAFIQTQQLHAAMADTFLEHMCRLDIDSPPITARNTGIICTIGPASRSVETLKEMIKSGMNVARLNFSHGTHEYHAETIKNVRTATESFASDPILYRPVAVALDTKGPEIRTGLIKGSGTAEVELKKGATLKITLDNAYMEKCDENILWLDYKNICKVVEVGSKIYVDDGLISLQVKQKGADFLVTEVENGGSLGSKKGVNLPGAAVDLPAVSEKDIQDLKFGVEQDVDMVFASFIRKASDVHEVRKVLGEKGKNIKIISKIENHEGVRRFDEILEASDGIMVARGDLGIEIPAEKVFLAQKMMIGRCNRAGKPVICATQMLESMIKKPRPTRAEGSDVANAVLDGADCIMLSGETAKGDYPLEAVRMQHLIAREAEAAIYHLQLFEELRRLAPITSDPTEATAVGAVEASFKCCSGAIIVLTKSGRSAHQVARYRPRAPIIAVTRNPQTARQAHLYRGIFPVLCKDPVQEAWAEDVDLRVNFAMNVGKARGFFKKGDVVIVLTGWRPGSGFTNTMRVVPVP

Take `CC12CCC3C(CCC4=C(O)C(=O)CCC43C)C1CCC2=O` (stereo not given): the compound was called inactive in assay [1]. On to `NNCc1cccc(O)c1`, for which the activation in assay [2] is 15.1%. Further, the Potency in assay [3] is 15.8 µM (active). Besides, the call in assay [4] was inactive. Turning to `CC(C)(O)C1C2OC(=O)C1[C@]1(O)C[C@H]3O[C@]34C(=O)O[C@H]2[C@]14C` (stereo not given in full) (tested in a mixture with another compound), in the assay with CP203, the Potency entry was “inactive”.

The values are drawn from PubChem BioAssay (NCATS).
